RGS16-Gao HTS – modulates binding between human RGS16 and Galphao | bead-based flow cytometry RGS16-Galphao binding, fluorescence; actives lie on both sides | binding response (% of control), % at 10 µM | 220,000 compounds, 0.38% hits;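 note: Galphao activated by GDP with aluminum fluoride before binding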
Avidin bead fluor – avidin bead compound fluorescence profile | 220,000 compounds, 0.38% hits | fluorescence (KMESF) at 10 µM | Avidin beads, compound fluorescence 488/530 nm, flow cytometry; stronger effect = higher value | AID 1775; in the data active = fluorescence above about 47
GSH bead fluor – GSH bead compound fluorescence profile; GSH beads flow cytometry, compound fluorescence 488/530 nm; stronger effect = higher value; fluorescence (KMESF) at 10 µM; 190,000 compounds, 0.25% hits; AID 1776; in the data active = fluorescence above about 89;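 note: glutathione beads carrying GST-tagged Bcl family fusion proteins plus one bare bead set; values are compound well signal with DMSO vehicle wells as background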
RGS7-Gao – modulates binding of RGS7 to human Galphao; P09471; Multiplexed bead flow cytometry; actives lie on both sides; binding response (% of control), % at 10 µM; 220,000 compounds, 0.35% hits; AID 1439; in the data active = binding response below about 49% or above about 150%; inconclusive = no clear call, values can overlap the other calls; inactive = in between;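 note: fluorescent Galphao held in activated GDP-AlF4 state binding bead-coupled RGS7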
Target sequence (P09471 whole entry, looked up): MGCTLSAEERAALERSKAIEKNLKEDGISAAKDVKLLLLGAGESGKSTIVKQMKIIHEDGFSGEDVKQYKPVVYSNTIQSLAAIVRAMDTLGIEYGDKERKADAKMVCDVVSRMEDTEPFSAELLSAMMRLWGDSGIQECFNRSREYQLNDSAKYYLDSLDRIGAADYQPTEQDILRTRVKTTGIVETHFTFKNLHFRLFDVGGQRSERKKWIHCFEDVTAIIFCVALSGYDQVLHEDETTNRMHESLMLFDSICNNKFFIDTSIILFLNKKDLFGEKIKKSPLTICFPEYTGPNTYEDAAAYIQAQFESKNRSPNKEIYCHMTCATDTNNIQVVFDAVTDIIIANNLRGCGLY
RGS8-Gao reg – modulates binding of RGS8 to human Galphao; 220,000 compounds, 0.34% hits; response (percent of control binding), % at 10 µM; multiplexed bead flow cytometry; actives lie on both sides; in the data active = response below about 60% or above about 140%; inactive = in between;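 note: Galphao activated as the GDP aluminium fluoride complex binding bead-coupled RGS8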
RGS4-Gao reg – human RGS4-Galphao interaction regulation | P09471 | Multiplexed bead flow cytometry, RGS4-Galphao binding; actives lie on both sides | binding response (% of control), % at 10 µM | 220,000 compounds, 0.33% hits | AID 1415; in the data active = binding response below about 49% or above about 150%; inactive = in between;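 note: fluorescent Galphao activated with aluminum fluoride binding bead-coupled RGS4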
RGS-Gao – modulates binding between human RGS4 and Galphao; multiplexed bead flow cytometry, RGS–Galpha-o binding; 1,600 compounds, 99% hits; shares compounds with RGS16-Gao HTS; RGS4–Galpha-o binding response, % at 10 µM; AID 1504;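 note: fluorescently labeled Galpha-o bound to GDP with aluminium fluoride binding biotinylated RGS beads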
Avidin counter – biotin-avidin bead binding disruption counter-screen. inhibition, % at 10 µM. streptavidin beads, fluorescein-biotin binding, flow cytometry. shares compounds with RGS16-Gao HTS. AID 1783. 1,700 tested, under 10 active;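 active = inhibition above 50%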;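 note: median green fluorescence of gated singlet beads compared with DMSO control wells; 0% = DMSO wells and 100% = complete loss of bead fluorescence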
RGS8-Gao confirm – confirmation of regulators of human RGS8-Galphao interaction; shares compounds with RGS16-Gao HTS; bead-based flow cytometry RGS8-Galphao binding, fluorescence; actives lie on both sides; binding response (% of control), % at 10 µM; 1,700 compounds, 3% hits; in the data active = binding response below about 72% or above about 130%; inactive = in between;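 note: Galphao activated as GDP AlF4 complex before binding bead RGS8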
RGS7-Gao confirm – RGS7-Galphao interaction regulation, single point confirmation; shares compounds with RGS16-Gao HTS; bead-based flow cytometry RGS7-Galphao binding; actives lie on both sides; response (percent of control binding), % at 10 µM; 1,700 compounds, 7.8% hits; AID 1837; in the data active = response below about 75% or above about 130%; inactive = in between;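 note: fluorescent Galphao activated with GDP and aluminum fluoride binding bead-coupled RGS7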
RGS16-Gao single – confirmation of regulators of human RGS16-Galphao interaction. response (% of control binding), % at 10 µM. bead-based flow cytometry, RGS16-Galphao binding; actives lie on both sides. shares compounds with RGS16-Gao HTS. AID 1838. 1,700 compounds, 4% hits; in the data active = response below about 74% or above about 130%; inactive = in between;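 note: Galphao activated as the GDP aluminium fluoride complex binding bead-coupled RGS16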
RGS4-Gao confirm – confirmation of regulators of human RGS4-Galphao interaction. shares compounds with RGS16-Gao HTS. binding response (% of control), % at 10 µM. RGS4-Galphao binding, multiplexed bead flow cytometry; actives lie on both sides. AID 1840. 1,700 compounds, 4% hits; in the data active = binding response below about 74% or above about 130%; inactive = in between
RGS19-Gao conf – confirmation of regulators of human RGS19-Galphao interaction; shares compounds with RGS16-Gao HTS; 1,700 compounds, 5% hits; bead-based flow cytometry RGS19-Galphao binding; actives lie on both sides; response (percent of control binding), % at 10 µM; in the data active = response below about 50% or above about 160%; inactive = in between;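 note: 100% = no compound control and 0% = blank background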
Target sequence (P09471 whole entry, looked up): as above
Target sequence (P49795 whole entry, looked up): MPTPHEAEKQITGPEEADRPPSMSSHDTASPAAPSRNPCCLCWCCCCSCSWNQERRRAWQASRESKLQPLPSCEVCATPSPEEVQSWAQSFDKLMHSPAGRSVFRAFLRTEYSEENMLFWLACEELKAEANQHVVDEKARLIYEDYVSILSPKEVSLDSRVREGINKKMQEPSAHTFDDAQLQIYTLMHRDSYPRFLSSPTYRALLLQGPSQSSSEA
Active calls of the source: *; ? = inconclusive; nt = not tested or not shown; [ ] = dose if it differs, or a comment. Sampled rows, rich in hits. Any-hit rate of the full collection: about 1.2%. Unless noted, the rule behind the calls is not given here.

SMILES	RGS16-Gao HTS	Avidin bead fluor	GSH bead fluor	RGS7-Gao	RGS8-Gao reg	RGS4-Gao reg	RGS-Gao	Avidin counter	RGS8-Gao confirm	RGS7-Gao confirm	RGS16-Gao single	RGS4-Gao confirm	RGS19-Gao conf
Cc1nc2ncnn2c(N2CCN(C(c3ccccc3)c3ccccc3)CC2)c1C	100	24	17	100	104	102	nt	nt	nt	nt	nt	nt	nt
CC(C)=NOc1cc(NC(=O)CCl)cc([N+](=O)[O-])c1	106	4	13	100	102	101	nt	nt	nt	nt	nt	nt	nt
COc1ccc(OC)c(CCNC(=O)Cn2sc3nc(C)cc(C)c3c2=O)c1	17*	3	15	92	74	92	92*	3	52*	71*	6.5*	69*	8.8*
O=C(CNC(=O)c1cccs1)N/N=C/c1c[nH]c2ccccc12	-4.2*	-1	8	2.4*	6.0*	2.8*	nt	0	105	100	109	103	94
CC(C)(C)NC(=O)NC(=O)COC(=O)c1cc[n+]([O-])cc1	232	207*	22	212*[activator]	121	126	126*	-1	100	96	101	99	103
Cc1cccc(NC(=S)NCC(c2cccnc2)N(C)C)c1 (configuration not stated)	102	14	13	104	101	103	nt	nt	nt	nt	nt	nt	nt
CC(=O)OCC(=O)Nc1ccc([N+](=O)[O-])cc1Cl	104	8	21	106	103	102	nt	nt	nt	nt	nt	nt	nt
CCCc1cc(-n2ccnc2)n2c(nc3ccccc32)c1C#N	192*[activator]	84*	150*	151*[activator]	119	162*[activator]	nt	7	101	119	110	111	138
CCOC(=O)C(Cc1ccccc1)c1ccnc2nc(N)nn12 (configuration not stated)	97	9	21	?	100	99	nt	nt	nt	nt	nt	nt	nt
S=c1[nH]nc(-c2ccccc2)n1/N=C/C=C/c1ccco1	-0.4*	4	11	88	79	90	90*	1	93	116	96	103	71
NCCSc1c(-c2ccc(Cl)cc2)[nH]c2ccccc12	106	6	nt	?	102	104	nt	nt	nt	nt	nt	nt	nt
CC(C(=O)c1c[nH]c(C(N)=O)c1)c1ncc(C(F)(F)F)cc1Cl (configuration not stated)	49	12	11	51	58*	53	53*	-2	100	101	101	101	96
CN(C)S(=O)(=O)c1cc(NC(=O)COC(=O)Cc2ccc(Br)cc2)ccc1Cl	12*	2	9	83	56*	78	78*	-2	99	98	98	100	104
Cc1cccc2sc(NC(=O)c3ccc(Cl)s3)nc12	101	7	21	101	100	99	nt	nt	nt	nt	nt	nt	nt
COCc1cc(/C=N\NC(=O)Cc2ccc(OC)cc2)ccc1OC	21*	1	10	98	70	92	92*	-1	103	103	100	100	109
Cc1ccc(S(=O)(=O)NC(C)(C)CSc2ccccn2)cc1	13*	1	9	92	64	87	87*	-2	101	103	102	102	112
c1ccc(CCn2nnnc2C(c2cccnc2)N2CCN(c3ccccc3)CC2)cc1 (configuration not stated)	80	10	7	85	88	77	nt	nt	nt	nt	nt	nt	nt
Cc1ccc(S(=O)(=O)/N=C2/C=C(Sc3ncn[nH]3)C(=O)c3ccccc32)cc1	15*	6	8	79	64	87	87*	nt	nt	nt	nt	nt	nt
CC(=O)Nc1ccccc1NS(=O)(=O)c1ccccc1[N+](=O)[O-]	123	204*	10	401*[activator]	100	158*[activator]	nt	3	104	102	100	103	106
CCN(CC)CCNc1ccc2nnc(CCNS(=O)(=O)c3ccc(C)cc3)n2n1	11*	3	9	16*	15*	20*	nt	0	100	67*	91	77	106
Nc1nc(-c2ccccc2)[nH]c(=O)c1N	241	6	9	114	138	116	nt	1	100	98	99	99	87
CCCOc1ccc(C(=O)NCCC(=O)NCCCC(=O)O)cc1	102	7	nt	?	103	106	nt	nt	nt	nt	nt	nt	nt
c1ccc(-c2nc3ccccc3[nH]2)nc1	167	12	23	158*[activator]	154*[activator]	170*[activator]	nt	0	99	102	99	99	110
COC(=O)c1c(C)oc(C)c1S(=O)(=O)NCc1ccco1	99	6	nt	?	99	102	nt	nt	nt	nt	nt	nt	nt
CCN(CC)c1ccc2cc(-c3nnc(-c4ccccc4)o3)c(=O)oc2c1	96	8	34	99	99	96	nt	nt	nt	nt	nt	nt	nt
CCOC(=O)CN1C(=O)S/C(=C/c2ccc3c(c2)n(C)c(=O)n3C)C1=O	23*	4	9	84	84	85	85*	-2	101	97	99	98	114
Nc1nc(-c2ccc(Cl)cc2)cc(C(F)(F)F)n1	280	7	8	118	142*[activator]	126	126*	-2	102	151*[activator]	111	126*[activator]	128
CCCCOc1ccc(-c2nc(=S)[nH][nH]2)cc1	92	4	39	99	nt	93	nt	0	91	104	93	101	98
Cc1ccc(-n2nc3c(SCCN4CCOCC4)nnc(C)c3c2C)cc1	100	18	17	100	99	97	nt	nt	nt	nt	nt	nt	nt
CCOC(=O)C(C(=O)OCC)C(Nc1ccccc1)c1ccccc1 (configuration not stated)	9.4*	6	9	79	73	77	77*	-2	99	95	100	98	90
